Assay results published in PubChem BioAssay (EPA / NIEHS).
Inconclusive results are not listed. Calls of active or inactive are those of the source. How the source made its calls: active means hit-call score of the fitted dose curve at least 0.9, where 1 is the maximum; inconclusive means response in the unintended direction; inactive means score below 0.9.

Target: Oxysterols receptor LXR-alpha (Homo sapiens) (UniProt Q13133)
Assay: ATG_LXRa_TRANS: Attagene TRANS-FACTORIAL HepG2 Assay for human Liver X Receptor alpha (LXRa) (AID 2282980)
Details: HepG2 Attagene TRANS reporter, LXRa transactivation
Experimental: ATG_TRANS is a cell-based, multiplexed-readout assay that uses HepG2, a human liver cell line, with measurements taken at 24 hours after chemical dosing in a 24-well plate.ATG_LXRa_TRANS is one of 30 assay component(s) measured or calculated from the ATG_TRANS assay. It is designed to make measurements of mRNA induction, a form of inducible reporter, as detected with fluorescence intensity signals by Reverse transcription polymerase chain reaction (RT-PCR) and Capillary electrophoresis technology.Data from the assay component ATG_LXRa_TRANS was analyzed into 1 assay endpoint. This assay endpoint, ATG_LXRa_TRANS, was analyzed in the positive analysis fitting direction relative to DMSO as the negative control and baseline of activity. Using a type of inducible reporter, measures of mRNA for gain-of-signal activity can be used to understand the reporter gene at the transcription factor-level as they relate to the gene NR1H3. Furthermore, this assay endpoint can be referred to as a primary readout, because this assay has produced multiple assay endpoints where this one serves a reporter gene function. To generalize the intended target to other relatable targets, this assay endpoint is annotated to the nuclear receptor intended target family, where the subfamily is non-steroidal.
Human liver HepG2 cells are transiently transfected with multiple reporter transcription units (MRTUs) in 6-well plates using FuGene 6 reagent (Roche; 3 ml FuGene/1 mg DNA). The MRTU constructs are regulated by a cis-regulating element (promoter). […] A major difference between the CIS and TRANS system is that in CIS activities of endogenous TFs are measured, whereas the TRANS assay evaluates changes in activities of exogenous, chimeric NR-Gal4 proteins. […] At the end of 24 hour incubation, total RNA was isolated using TriZol reagent (Invitrogen). The isolated RNA is then reverse-transcribed using oligo(dT) primer and Mo-MLV reverse transcriptase (Invitrogen) with DNAse I (Ambion) treatment for 30 min. The one-tenth of the produced cDNA was amplified by PCR using Taq DNA polymerase (Invitrogen) and two reporter sequence-specific primers. The PCR products were fluorescently labeled by primer extension with 6-arboxyfluorescein (6-FAM) 5'-labeled reporter sequence-specific primer (2 min at 95 C, 20 s at 68 C and 10 min at 72 C) and these products were digested with 5U of HpaI (New England Biolabs) for 2h at 37 C. The fragments were purified using Qiaquick PCR columns (Qiagen), analyzed on an ABI 3130xL genetic analyzer (Applied Biosystems) with peak positions identified by using a set of X-rhodamine (ROX)-labeled MapMarker1000 molecular weight standards (BioVentures). The raw capillary electrophoresis data was processed using Attagraph software (Attagene).

Sequence of Oxysterols receptor LXR-alpha (Homo sapiens) (Q13133 whole entry, looked up): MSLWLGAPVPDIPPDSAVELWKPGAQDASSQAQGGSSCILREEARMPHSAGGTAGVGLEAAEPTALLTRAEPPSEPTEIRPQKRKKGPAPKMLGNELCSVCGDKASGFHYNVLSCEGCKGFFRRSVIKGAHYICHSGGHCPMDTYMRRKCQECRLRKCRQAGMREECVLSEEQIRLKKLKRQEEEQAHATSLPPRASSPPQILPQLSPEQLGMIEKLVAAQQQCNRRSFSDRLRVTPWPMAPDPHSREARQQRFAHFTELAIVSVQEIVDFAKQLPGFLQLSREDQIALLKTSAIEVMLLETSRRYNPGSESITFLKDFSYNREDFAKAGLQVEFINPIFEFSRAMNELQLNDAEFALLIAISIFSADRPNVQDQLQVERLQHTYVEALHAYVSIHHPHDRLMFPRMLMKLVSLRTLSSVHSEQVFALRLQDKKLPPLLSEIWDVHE

SMILES | outcome | AC50
O=P(OC(CCl)CCl)(OC(CCl)CCl)OC(CCl)CCl | inactive | 
CCCCCCCCCCCCc1ccccc1 | inactive | 
CN(C)c1ccc(N=NS(=O)(=O)O)cc1 | inactive | 
O=C(OC[C@H]1O[C@@H](OC(=O)c2cc(O)c(O)c(OC(=O)c3cc(O)c(O)c(O)c3)c2)[C@H](OC(=O)c2cc(O)c(O)c(OC(=O)c3cc(O)c(O)c(O)c3)c2)[C@@H](OC(=O)c2cc(O)c(O)c(OC(=O)c3cc(O)c(O)c(O)c3)c2)[C@@H]1OC(=O)c1cc(O)c(O)c(OC(=O)c2cc(O)c(O)c(O)c2)c1)c1cc(O)c(O)c(OC(=O)c2cc(O)c(O)c(O)c2)c1 | inactive | 
CC[C@H](C)C(=O)O[C@H]1C[C@@H](C)C=C2C=C[C@H](C)[C@H](CC[C@@H]3C[C@@H](O)CC(=O)O3)[C@H]21 | inactive | 
CC(C)=CCCC(C)=CC=O | inactive | 
CCCCCCc1ccc(O)cc1O | inactive | 
O=C1CCCCCN1 | inactive | 
COc1ccc(-n2nc(C(F)F)cc2-c2ccc(S(C)=O)cc2)cc1 (stereo not given) | inactive | 
O=C(NS(=O)(=O)/C=C/c1ccccc1)c1ccc(F)cc1Cl | inactive | 
Cn1c(=O)cc(Oc2ccc(F)cc2F)c2cnc(NCC(C)(C)O)nc21 | inactive | 
COC(=O)c1c(Cl)c(Cl)c(C(=O)OC)c(Cl)c1Cl | inactive | 
C=CCCCCCCCCC(=O)O | inactive | 
COc1ccc(/C=C/S(=O)(=O)NC(=O)c2ccc(C)cc2Cl)cc1 | inactive | 
CCCCC(CC)COC(=O)CCCCCCCCC(=O)OCC(CC)CCCC (stereo not given) | inactive | 
Cn1cnc([N+](=O)[O-])c1Sc1ncnc2nc[nH]c12 | inactive | 
CCCCC(CC)COC(=O)c1ccc(C(=O)OCC(CC)CCCC)cc1 (stereo not given) | inactive | 
Cc1[nH]cnc1C[C@H]1CCc2c(C)c3ccccc3n2C1=O | inactive | 
Nc1nc2ncc(CNc3ccc(C(=O)N[C@@H](CCC(=O)O)C(=O)O)cc3)nc2c(=O)[nH]1 | inactive | 
CCN(C(=O)c1cc(C)cc(OC[C@H](C)Nc2ccncc2)c1)C(C)C |  | 0.486 µM (active)

SMILES | outcome | AC50
CC(O)CN(CCN(CC(C)O)CC(C)O)CC(C)O (stereo not given) | inactive | 
COCCOCCOCCOC | inactive | 
O=C(O)c1cc(N=Nc2ccc(S(=O)(=O)Nc3ccccn3)cc2)ccc1O | inactive | 
CCc1cc(SCc2sc(-c3ccc(C(F)(F)F)cc3)nc2CN2CCN(c3ccc(OC)cc3)CC2)ccc1OCC(=O)O | inactive | 
O=C1CCC(N2C(=O)c3ccccc3C2=O)C(=O)N1 (stereo not given) | inactive | 
CCC(C)(C)C(=O)O[C@H]1C[C@@H](C)C=C2C=C[C@H](C)[C@H](CC[C@@H]3C[C@@H](O)CC(=O)O3)[C@H]21 | inactive | 
COCCOc1cc2cc(C(=O)NC3CCN(C(C)C)CC3)n(CC(=O)Nc3ccc(Cl)cn3)c2cn1 | inactive | 
C1N2CN3CN1CN(C2)C3 | inactive | 
O=C(CCCCCCCCc1cccnc1)N1CCC(C=C(c2ccccc2)c2ccccc2)CC1 | inactive | 
CC/C(=C\C(=N/O)C(N)=O)C(C)[N+](=O)[O-] (stereo not given) | inactive | 
O=C1OC(=O)C2C3C=CC(C3)C12 (stereo not given) | inactive | 
CCOC(=O)CC(CC(=O)OCC)(OC(C)=O)C(=O)OCC | inactive | 
CC(C)CCCCCCCOC(=O)CCCCC(=O)OCCCCCCCC(C)C | inactive | 
CCCN(C1CCN(C(=O)C2CCNCC2)CC1)[C@@H]1CCc2ccc(OC)cc2C1 | inactive | 
COc1cccc(-c2ccc(/C=C\CN3CCCCCC3)cc2Cl)c1 | inactive | 
O=C(O)c1cccc(N(Cc2cccnc2)c2ccc(OC(F)F)c(OC(F)F)c2)c1 | inactive | 
Cc1ccc(S(=O)(=O)O)cc1C | inactive | 
CNCc1ccc(NC(=O)c2c[nH]c3c2C(=O)CCC3)cc1 | inactive | 
O=c1n(CC2CO2)c(=O)n(CC2CO2)c(=O)n1CC1CO1 (stereo not given) | inactive | 
COC(=O)c1ccccc1O |  | 25.8 µM (active)
